For 40 compounds, inhibition and growth inhibition results are on record in PubChem BioAssay.

Values without a mark were called inactive. Active and inactive are the calls of the source. No rule for the calls is given here.

Sequence of L-lactate dehydrogenase (Plasmodium falciparum (isolate CDC / Honduras)) (Q27743 whole entry, looked up): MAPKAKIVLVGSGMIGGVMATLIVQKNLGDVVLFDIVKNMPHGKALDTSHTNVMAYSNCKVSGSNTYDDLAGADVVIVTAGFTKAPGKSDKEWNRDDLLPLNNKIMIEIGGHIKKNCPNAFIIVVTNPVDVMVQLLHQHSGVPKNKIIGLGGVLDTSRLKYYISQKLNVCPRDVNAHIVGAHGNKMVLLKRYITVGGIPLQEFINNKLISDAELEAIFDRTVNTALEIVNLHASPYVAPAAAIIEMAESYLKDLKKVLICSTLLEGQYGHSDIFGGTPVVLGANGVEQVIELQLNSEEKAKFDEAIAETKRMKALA

One assay has as its target L-lactate dehydrogenase (Plasmodium falciparum (isolate CDC / Honduras)) (UniProt Q27743). Kind of assay: PfLDH activity inhibition – cell lysate, 3D7 strain, counter-screen for P. falciparum growth inhibition project (AID 2304).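 Also: 0% = vehicle and 100% = reference inhibitor.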 Particulars: P. falciparum 3D7 crude extract, LDH APAD/NBT absorbance; at 2 µM; stronger effect = higher value.
`Cc1cccc2[nH]c(-c3cccc(-c4cccc(NC(=O)Nc5ccc(Cl)cc5)c4)c3)nc12`: the inhibition is -2%.

Consider `CC(C)(C)c1ccc(CNC(=O)c2cc(CNC3CCNC3)ccc2O)cc1` (configuration not stated), for which the inhibition was -6%.

Take `Cc1cc(NC(=O)c2cccs2)ccc1OC1CCN(Cc2ccccc2)CC1`: the inhibition was 4%.

In the case of `CCOc1c(CNCCCNc2nc3ccccc3[nH]2)cc(I)cc1OC`, the inhibition is 1%.

Turning to `Cc1ncccc1-c1cccc2c(NC(=O)Nc3ccc4nccc(N5CCN(C)CC5)c4c3)cccc12`, the inhibition is -6%.

In the case of `COc1cc(CNCCC(C)C)ccc1OCc1cccc(COc2ccc(CNCCC(C)C)cc2OC)c1`, the inhibition was 6%.

Consider `O=C(Cc1ccc(Cl)cc1)NC1CCN(c2ccnc3cc(Cl)ccc23)C1` (configuration not stated), for which the inhibition is -3%.

`Cn1nccc1C(=O)NCCNCc1cccc(-c2ccc(-c3nc4ccc(C(F)(F)F)cc4[nH]3)s2)c1`: the inhibition was -6%.

Turning to `CCNc1cc(C)nc(Nc2ccc(NC(=O)c3ccccc3)cc2)n1`, the inhibition was -1%.

`CCCn1cnc2cc(C(=O)Nc3ccc(-c4cccc(CN(C)C)c4)cc3)ccc2c1=O`: the inhibition was -6%.

Consider `c1ccc(COc2ccccc2COc2ccccc2-c2ccc3cccnc3n2)cc1`, for which the inhibition is 5%.

Turning to `COc1ccc2c(ccc3c2ncc2c(=O)n(-c4ccccc4)[nH]c23)c1`, the inhibition is 4%.

As to `O=C(Nc1ccc(-c2nc3ccccc3[nH]2)cc1)c1cnc(Cl)c(Cl)c1`, the inhibition was 0%.

On to `Nc1c(Cl)cc(C(O)CNCCCCCOCCc2ccccc2)cc1C(F)(F)F` (configuration not stated), for which the inhibition was 5%.

As to `CON(C)C(=O)[C@@H](CCCCNC(=O)OCc1ccccc1)NC(=O)OC(C)(C)C`, the inhibition was -4%.

For the compound `CC(C)(C)C1CC(=O)C[C@@H]2C(=O)N(c3ccc(Br)cc3)C(=O)[C@H]12` (some centres not stated), the inhibition was 1%.

As to `CC1(C)CCCC(=Cc2ccc(Br)cc2)C1(O)Cn1ccnc1` (configuration not stated), the inhibition was 0%.

With `O=C(NCC1CC1)C1Cc2c([nH]c3ccc(Br)cc23)C2(CCN(CCc3ccccc3)CC2)N1` (configuration not stated), the inhibition was 1%.

With `CCc1cn2c3c(cc(C(=O)N[C@@H](Cc4cc(F)cc(F)c4)[C@H](O)CNC4CCCCC4)cc13)N(C)S(=O)(=O)CC2`, the inhibition was -6%.

Regarding `CC(CNC1CCN(CCn2c(=O)ccc3ccc(F)cc32)CC1)c1ccccc1` (configuration not stated), the inhibition was -1%.

With `CC(CCCCOCCc1ccccc1)NCC(O)c1cc(Cl)c(N)c(Cl)c1` (configuration not stated), the inhibition is -1%.

Regarding `Cc1cc(N)c2cc(NC(=O)c3cccc(C(=O)Nc4ccc5nc(C)cc(N)c5c4)c3)ccc2n1`, the inhibition is 4%.

Consider `O=C(/C=C/c1ccc(Cl)c(Cl)c1)NCCCCCN1CCC(C(=O)Nc2ccc(Cl)c(Cl)c2)CC1`, for which the inhibition is -2%.

`NCC1CCCN1Cc1ccc(-c2cccc(-c3nc4ccc(C(F)(F)F)cc4[nH]3)c2)cc1` (configuration not stated): the inhibition was 1%.

In the case of `COc1ccc(-c2nc(-c3ccc([N+](=O)[O-])cc3)no2)cc1OC`, the inhibition was -1%.

For `CC(C)C[C@@H](/C=N/N1CCOC1=O)NC(=O)[C@H](CC(C)C)NC(=O)c1ccc(F)cc1`, the inhibition is -4%.

For the compound `Cc1nc2ccc3ccc(CNc4ccc5c(c4)CN([C@H](CCC(=O)O)C(=O)O)C5=O)cc3c2c(=O)[nH]1`, the inhibition is 2%.

System in a further assay: not listed separately
Kind of assay: inhibition of 3D7 malaria parasite growth – strain 3D7 (AID 2306).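 Also: 0% = DMSO wells and 100% = chloroquine plus artemisinin control wells.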 The conditions noted are these: P. falciparum 3D7 erythrocytic growth, LDH absorbance, 72 h; at 2 µM; stronger effect = higher value.
On to `Cc1cc(N(C)CCCN(C)C)nc(Nc2ccc(Br)cc2)n1`, for which the growth inhibition was 100% (active).

For the compound `Cc1noc(C)c1-c1cccc(CNCc2cccc(-c3ccc(-c4nc5ccc(C(F)(F)F)cc5[nH]4)s3)c2)c1`, the growth inhibition is 100% (active).

On to `CN(C(=O)C1(c2ccc(Cl)cc2)CC1)C1CCN(CCCCCNC(=O)/C=C/c2ccc(Cl)c(Cl)c2)CC1`, for which the growth inhibition is 88% (active).

Turning to `Cc1cc(N[C@@H](CC(C)C)C(=O)Nc2ccccc2)nc(NCC2CCCCC2)n1`, the growth inhibition is 101% (active).

Take `Nc1c2c(nc3ccc(NC(=O)CCCCCCc4ccccc4)cc13)CCCC2`: the growth inhibition is 100% (active).

For `O=C(/C=C/c1ccccc1Cl)NC1CCC(CN2CCC(c3c[nH]c4ccncc34)CC2)CC1` (configuration not stated), the growth inhibition is 100% (active).

For `Cc1ccc(Cn2nc(Cl)c(N3CCCNCC3)cc2=O)cc1NC(=O)Nc1ccc(-c2ccccc2)cc1`, the growth inhibition is 101% (active).

Consider `COc1c(C2CCN(CCCCNC(=O)c3ccc(NC(=O)c4ccc(C#N)cc4)cc3)CC2)ccc2c1CCCC2`, for which the growth inhibition is 97% (active).

In the case of `O=S(=O)(NCCN1CCCC1)c1ccc(-c2ccc(CNCc3ccc(F)cc3)cc2)s1`, the growth inhibition was 101% (active).

As for `CCN(c1ccccc1)S(=O)(=O)c1ccc(OC)c(NC(=O)c2cccc(C(F)(F)F)c2)c1`, the growth inhibition is 90% (active).

As for `O=C(Nc1cccc(C(F)(F)F)c1)c1ccc(S(=O)(=O)NCC2CCN(CC3CCCCC3)CC2)cc1`, the growth inhibition was 100% (active).

For the compound `Cc1cc(N(C)C2CCN(CC3CCCCC3)C2)nc(Nc2ccc(Br)cc2)n1` (configuration not stated), the growth inhibition was 98% (active).

Consider `CC(=O)Nc1ccc(OCCCCN(Cc2ccccc2C(F)(F)F)c2ccc(C#N)c(C(F)(F)F)c2)cc1`, for which the growth inhibition was 80% (active).

Turning to `Cc1cccc2[nH]c(-c3cccc(-c4cccc(NC(=O)Nc5ccc(Cl)cc5)c4)c3)nc12`, the growth inhibition is 100% (active).

With `CC(C)(C)c1ccc(CNC(=O)c2cc(CNC3CCNC3)ccc2O)cc1` (configuration not stated), the growth inhibition is 94% (active).

With `Cc1cc(NC(=O)c2cccs2)ccc1OC1CCN(Cc2ccccc2)CC1`, the growth inhibition was 95% (active).

Take `CCOc1c(CNCCCNc2nc3ccccc3[nH]2)cc(I)cc1OC`: the growth inhibition is 100% (active).

Turning to `Cc1ncccc1-c1cccc2c(NC(=O)Nc3ccc4nccc(N5CCN(C)CC5)c4c3)cccc12`, the growth inhibition was 101% (active).

For `COc1cc(CNCCC(C)C)ccc1OCc1cccc(COc2ccc(CNCCC(C)C)cc2OC)c1`, the growth inhibition was 99% (active).

Take `O=C(Cc1ccc(Cl)cc1)NC1CCN(c2ccnc3cc(Cl)ccc23)C1` (configuration not stated): the growth inhibition is 82% (active).

As for `Cn1nccc1C(=O)NCCNCc1cccc(-c2ccc(-c3nc4ccc(C(F)(F)F)cc4[nH]3)s2)c1`, the growth inhibition was 100% (active).

As for `CCNc1cc(C)nc(Nc2ccc(NC(=O)c3ccccc3)cc2)n1`, the growth inhibition was 102% (active).

In the case of `CCCn1cnc2cc(C(=O)Nc3ccc(-c4cccc(CN(C)C)c4)cc3)ccc2c1=O`, the growth inhibition was 95% (active).

`c1ccc(COc2ccccc2COc2ccccc2-c2ccc3cccnc3n2)cc1`: the growth inhibition was 87% (active).

On to `COc1ccc2c(ccc3c2ncc2c(=O)n(-c4ccccc4)[nH]c23)c1`, for which the growth inhibition was 95% (active).

Take `O=C(Nc1ccc(-c2nc3ccccc3[nH]2)cc1)c1cnc(Cl)c(Cl)c1`: the growth inhibition was 102% (active).

On to `Nc1c(Cl)cc(C(O)CNCCCCCOCCc2ccccc2)cc1C(F)(F)F` (configuration not stated), for which the growth inhibition is 99% (active).

Regarding `CON(C)C(=O)[C@@H](CCCCNC(=O)OCc1ccccc1)NC(=O)OC(C)(C)C`, the growth inhibition is 98% (active).

For `CC(C)(C)C1CC(=O)C[C@@H]2C(=O)N(c3ccc(Br)cc3)C(=O)[C@H]12` (some centres not stated), the growth inhibition is 94% (active).

As for `CC1(C)CCCC(=Cc2ccc(Br)cc2)C1(O)Cn1ccnc1` (configuration not stated), the growth inhibition was 99% (active).

With `O=C(NCC1CC1)C1Cc2c([nH]c3ccc(Br)cc23)C2(CCN(CCc3ccccc3)CC2)N1` (configuration not stated), the growth inhibition is 88% (active).

With `CCc1cn2c3c(cc(C(=O)N[C@@H](Cc4cc(F)cc(F)c4)[C@H](O)CNC4CCCCC4)cc13)N(C)S(=O)(=O)CC2`, the growth inhibition is 100% (active).

Turning to `CC(CNC1CCN(CCn2c(=O)ccc3ccc(F)cc32)CC1)c1ccccc1` (configuration not stated), the growth inhibition was 85% (active).

As to `CC(CCCCOCCc1ccccc1)NCC(O)c1cc(Cl)c(N)c(Cl)c1` (configuration not stated), the growth inhibition was 96% (active).

Turning to `Cc1cc(N)c2cc(NC(=O)c3cccc(C(=O)Nc4ccc5nc(C)cc(N)c5c4)c3)ccc2n1`, the growth inhibition was 94% (active).

In the case of `O=C(/C=C/c1ccc(Cl)c(Cl)c1)NCCCCCN1CCC(C(=O)Nc2ccc(Cl)c(Cl)c2)CC1`, the growth inhibition is 98% (active).

For the compound `NCC1CCCN1Cc1ccc(-c2cccc(-c3nc4ccc(C(F)(F)F)cc4[nH]3)c2)cc1` (configuration not stated), the growth inhibition is 99% (active).

Take `COc1ccc(-c2nc(-c3ccc([N+](=O)[O-])cc3)no2)cc1OC`: the growth inhibition is 96% (active).

Consider `CC(C)C[C@@H](/C=N/N1CCOC1=O)NC(=O)[C@H](CC(C)C)NC(=O)c1ccc(F)cc1`, for which the growth inhibition was 85% (active).

Regarding `Cc1nc2ccc3ccc(CNc4ccc5c(c4)CN([C@H](CCC(=O)O)C(=O)O)C5=O)cc3c2c(=O)[nH]1`, the growth inhibition is 87% (active).
